Test results as given in PubChem BioAssay (EPA / NIEHS).
Activity calls are given as the source filed them. How the source made its calls: active means hit-call score of the fitted dose curve at least 0.9, where 1 is the maximum; inactive means score below 0.9.

Test: APR_HepG2_StressKinase_1hr: Apredica 1-hour HepG2 Assay for Stress Kinase (AID 2282906)
Settings: HepG2 stress kinase (phospho-c-Jun) imaging, actives raise or lower the signal
Procedure: APR_HepG2_1hr is a cell-based, multiplexed-readout assay that uses HepG2, a human liver cell line, with measurements taken at 1 hour after chemical dosing in a 384-well plate.APR_HepG2_StressKinase_1hr is one of 10 assay component(s) measured or calculated from the APR_HepG2_1hr assay. It is designed to make measurements of enzyme activity, a form of enzyme reporter, as detected with fluorescence intensity signals by HCS Fluorescent Imaging technology.Data from the assay component APR_HepG2_StressKinase_1hr was analyzed into 1 assay endpoint. This assay endpoint, APR_HepG2_StressKinase_1hr, was analyzed with bidirectional fitting relative to DMSO as the negative control and baseline of activity. Using a type of enzyme reporter, measures of protein for gain or loss-of-signal activity can be used to understand the signaling at the pathway-level as they relate to the gene . Furthermore, this assay endpoint can be referred to as a primary readout, because this assay has produced multiple assay endpoints where this one serves a signaling function. To generalize the intended target to other relatable targets, this assay endpoint is annotated to the cell cycle intended target family, where the subfamily is stress response.
Cells were treated with dimethyl sulfoxide (DMSO) as a solvent control at a final concentration of 0.5% v/v or with compounds in DMSO with a resulting final DMSO concentration of 0.5% v/v. Compound treatment was done at concentrations of 0.39, 0.78, 1.56, 3.12, 6.24, 12.5, 25, 50, 100, and 200 uM in duplicate on each plate. Cells were treated with compounds for 1, 24, or 72 hr. Carbonyl […] m-chloro-phenylhydrazone (CCCP) and taxol were used as positive controls for mitochondrial function and cytoskeletal stability, respectively; DMSO served as the negative control for this experiment. Cells were fixed by the direct addition of 50 uL formaldehyde in Hank's Balanced Salt Solution (HBSS) to a final concentration of 3.7%. After incubation in the fixation medium for 30 min at room temperature (293-298 K), cells were rinsed twice with HBSS and treated with cell permeabilization buffer (16 uL of 0.5% Triton X-100) for 10 min at room temperature (293-298 K) before labeling. For mitochondrial membrane potential and mitochondrial measurements, pre-fixed cells were incubated with 50 uL of MitoTracker Red CMXRos (Invitrogen) at a concentration of 250 nM for 30 min before fixation. In the remaining cases, post-fixed cells were labeled by incubation with a multiplexed mixture of primary antibodies in HBSS for 60 min at room temperature (293-298 K) to detect immunoreactivity of c-Jun (1:500), phospho-histone H3 (1:100), phospho-histone H2A.x (1:200), p53 (1:400), alpha-tubulin (1:200) and Hoechst 33342 (2 ug/mL). Cells were labeled for multiplexed imaging on two separate plates: a) Hoechst 33342, MitoTracker Red, phospho-histone H3, and alpha-tubulin, and b) Hoechst 33342, phospho-histone H2A.x, and c-Jun. A final rinse with HBSS (50 uL) was performed before analysis. The primary and secondary antibodies for the proteins were phospho-histone H3 (rabbit anti-phospho-histone H3 and FITC-donkey anti-rabbit IgG), phospho-histone H2A.x (mouse anti-phospho-histone H2A.x and FITC-donkey anti-mouse IgG), c-Jun (rabbit anti-phospho-c-Jun and Cy3-donkey anti-rabbit IgG), p53 (sheep anti-p53 and Cy5-donkey anti-sheep IgG), alpha-tubulin (mouse anti-alpha-tubulin and Cy5-donkey anti-mouse IgG). These antibodies are available as the CellCiphr HepG2 assay kit (Millipore).Digital images of each well were captured using a Cellomics ArrayScan VTI (Thermo Scientific Cellomics) (0.8 NA objective, 0.63x optical coupler, and XF-93 filter set) at 20x magnification. The images were acquired using the autofocus feature of the ArrayScan instrument, which entails the following steps. First, the camera focuses on channel 1 (Hoechst 33342), where nuclei are identified. Second, a Z offset of 1 um is used for capturing mitochondria (MitoTracker Red). […]

SMILES | outcome | AC50
CCCN(CC)CC1COC2(CCC(C(C)(C)C)CC2)O1 (stereo not given) | inactive | 
COP(=S)(OC)SCn1nnc2ccccc2c1=O | inactive | 
CCNP(=S)(OC)O/C(C)=C/C(=O)OC(C)C (stereo not given) | inactive | 
Cc1cc(C)nc(Nc2ccccc2)n1 | inactive | 
Cc1nc(N(C)C)nc(OC(=O)N(C)C)c1C | inactive | 
COCC(C)N(C(=O)CCl)c1c(C)csc1C (stereo not given) | inactive | 
COC(=O)NS(=O)(=O)c1ccc(N)cc1 | inactive | 
CC(C)NC(=O)N1CC(=O)N(c2cc(Cl)cc(Cl)c2)C1=O | inactive | 
COc1ccc(-c2ccccc2)cc1NNC(=O)OC(C)C | inactive | 
COC(=O)c1c(C(F)F)nc(C(F)(F)F)c(C2=NCCS2)c1CC(C)C | inactive | 
Nc1c(Cl)c(F)nc(OCC(=O)O)c1Cl | inactive | 
O=C(Nc1ccccc1-c1ccc(Cl)cc1)c1cccnc1Cl | inactive | 
CC(C)N1C(=O)N(c2ccccc2)CSC1=NC(C)(C)C | inactive | 
CNC(=O)Oc1cccc2ccccc12 | inactive | 
Clc1cccc(C(Cl)(Cl)Cl)n1 | inactive | 
CC1(C)C(C(=O)OC(C#N)c2cccc(Oc3ccccc3)c2)C1(C)C (stereo not given) | inactive | 
CCCCC(O)(Cn1cncn1)c1ccc(Cl)cc1Cl (stereo not given) | inactive | 
CSC(=O)c1c(C(F)F)nc(C(F)(F)F)c(C(=O)SC)c1CC(C)C | inactive | 
COC(=O)NC(=S)Nc1ccccc1NC(=S)NC(=O)OC | inactive | 
Clc1nc(Cl)nc(Nc2ccccc2Cl)n1 | inactive | 

SMILES | outcome | AC50
Cc1c(COC(=O)[C@@H]2[C@H](/C=C(\Cl)C(F)(F)F)C2(C)C)cccc1-c1ccccc1 | inactive | 
C=CCOC(=O)C(C)(C)OC(=O)c1cc(-n2c(=O)cc(C(F)(F)F)n(C)c2=O)ccc1Cl | inactive | 
Nc1c(Cl)c(Cl)nc(C(=O)O)c1Cl | inactive | 
COCC(=O)N(c1c(C)cccc1C)C(C)C(=O)OC (stereo not given) | inactive | 
CC(C)=CC1C(C(=O)OCc2coc(Cc3ccccc3)c2)C1(C)C (stereo not given) | inactive | 
N#CN=C1SCCN1Cc1ccc(Cl)nc1 | inactive | 
COc1cc(OC)nc(NC(=O)NS(=O)(=O)c2ncccc2OCC(F)(F)F)n1 | inactive | 
CC(C)Oc1cccc(NC(=O)c2ccccc2C(F)(F)F)c1 | inactive | 
O=P(O)(O)CCCl | inactive | 
CCCC(=NOCC)C1=C(O)CC(CC(C)SCC)CC1=O (stereo not given) | inactive | 
CCOP(=S)(OCC)Oc1nc(Cl)n(C(C)C)n1 | inactive | 
CCOC(=O)C(C)OC(=O)c1cc(Oc2ccc(C(F)(F)F)cc2Cl)ccc1[N+](=O)[O-] (stereo not given) | inactive | 
OC(c1ccc(Cl)cc1)(c1ccc(Cl)cc1)C(Cl)(Cl)Cl |  | 30.9 µM (active)
O=C1C2CC=CCC2C(=O)N1SC(Cl)(Cl)Cl (stereo not given) |  | 87.6 µM (active)
COP(=O)(OC)O/C(C)=C/C(=O)N(C)C | inactive | 
N#Cc1c[nH]cc1-c1cccc2c1OC(F)(F)O2 | inactive | 
C=C(C)CN(CC)c1c([N+](=O)[O-])cc(C(F)(F)F)cc1[N+](=O)[O-] | inactive | 
Cc1ccc(N=CN(C)C=Nc2ccc(C)cc2C)c(C)c1 |  | 75.4 µM (active)
CCOc1nc(C(Cl)(Cl)Cl)ns1 | inactive | 
O=c1n(Cl)c(=O)n(Cl)c(=O)n1Cl | inactive | 
